This passage reports AC50 and outcome results from PubChem BioAssay (EPA / NIEHS).

Activity calls are given as the source filed them. How the source made its calls: active means hit-call score of the fitted dose curve at least 0.9, where 1 is the maximum; inactive means score below 0.9.

Chain of Cytochrome P450 3A7 (Homo sapiens) (P24462 whole entry, looked up): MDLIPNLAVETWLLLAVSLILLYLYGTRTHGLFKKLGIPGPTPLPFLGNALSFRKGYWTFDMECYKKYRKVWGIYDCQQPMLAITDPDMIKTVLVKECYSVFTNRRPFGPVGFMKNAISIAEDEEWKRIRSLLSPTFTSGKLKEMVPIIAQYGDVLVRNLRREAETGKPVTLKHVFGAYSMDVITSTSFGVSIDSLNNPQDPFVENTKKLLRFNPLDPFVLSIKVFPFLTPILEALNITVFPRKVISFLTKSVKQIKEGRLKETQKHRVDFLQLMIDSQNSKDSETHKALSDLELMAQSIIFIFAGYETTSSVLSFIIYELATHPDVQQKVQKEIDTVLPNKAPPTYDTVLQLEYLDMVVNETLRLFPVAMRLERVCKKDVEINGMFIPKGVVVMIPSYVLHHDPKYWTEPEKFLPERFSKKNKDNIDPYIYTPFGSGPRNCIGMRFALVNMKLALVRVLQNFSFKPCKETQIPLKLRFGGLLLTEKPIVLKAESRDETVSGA

Read-out in the experiment: Cytochrome P450 3A7 (Homo sapiens) (UniProt P24462)
The experiment can be described thus: LTEA_HepaRG_CYP3A7: Life Technologies and Expression Analysis (LTEA) Assay for CYP3A7 using HepaRG (AID 2283492). The settings on record: mRNA level, 48 h; actives raise or lower the signal. The procedure:
LTEA_HepaRG is a cell based, multiplexed-readout assay that uses HepaRG, a human liver cell line, with measurements taken at 48 hours after chemical dosing on a 96-well plate.LTEA_HepaRG_CYP3A7 is one of 102 assay component(s) measured in the LTEA HepaRG cell culture assay. It is a marker of NR mediated metabolism/Undifferentiated hepatocyte.Data from the assay component LTEA_HepaRG_CYP3A7 was analyzed into 1 endpoint. This assay endpoint, LTEA_HepaRG_CYP3A7, was analyzed with bidirectional fitting relative to DMSO as the negative control and baseline of activity. Using a type of inducible reporter, measures of mRNA induction for gain or loss-of-signal activity can be used to understand regulation of transcription factor activity. To generalize the intended target to other relatable targets, this assay endpoint is annotated to the cyp intended target family, where the subfamily is xenobiotic metabolism.
A total of 1060 chemcials from the ToxCast library were tested in eight-point concentration-response experiments. Cell culture and cytotoxicity assays were conducted at Thermo Fisher Scientific's Custom Services facility (Madison, WI). A single lot of human HepaRG cells (Thermo Fisher Scientific, Frederick, MD) was used for the cell culture experiments. 96-well format collagen type I coated plates of human HepaRG cells were prepared using established methods. Briefly, cryopreserved HepaRG cells were thawed, plated at a density of approximately 100,000 cells/well in HepaRG Thaw, Plate, and General Purpose media (HPRG770, Thermo Fisher Scientific), and incubated for 48 hours. 0.5% DMSO was selected as vehicle control to balance the requisite need of DMSO in HepaRG cultures to maintain differentiation (for example, baseline metabolism, proportions of hepatocytes vs. cholangiocytes), while enabling further hepatic receptor pathway activation (for example, PXR and CAR) in response to chemical exposure. 48 hours after plating, the culture medium was replaced with HepaRG Serum-Free Incudtion Media. Cells were exposed to each test chemical in duplicate and maintained in CO2 incubators for another 48 hours. Chemical plates were thawed to room temperature and 200x concentrations of treatment groups were prepared. 8-point conentration-reponse curves were made with the highest exposure at 100 uM, followed by half-log dilutions, all in 0.5% DMSO. Each test plate contained variouse controls, induction positive controls (1mM phenobarbital), cytotoxicity positive controls ([…] aflatoxin B1), vehicle controls (0.5% DMSO), and total lysis controls (0.5% DMSO). Cell morphology images were taken using an Essen IncuCyte FLR automated microscope, with six 96-well plates imaged in about 24 minutes. Images were captured and exported and JPEG files. Spent culture media was transfered to black-well plates for the LDH assay, and remaining media was sorted at -80 C for later use. Cells were treated with RLT buffer and frozen until shipped for gene expression analysis. Total RNA was isolated from the cell suspension in 75 uL of Buffer RLT (Qiagen, Germantown, MD 20874) by Quintiles/Expression Analysis (Durham, NC) using a custom isolation procedure. Total RNA from each plate well was transferred to a preamplification plate. Fluidigm's 96.96 Dynamic ArrayTM (Fluidigm, Amsterdam, the Netherlands) technology was used for gene expression analyses by quantitative reverse transcription polymerase chain reaction (qRT-PCR, performed by Quintiles/Expression Analysis, Durham, NC)89. Standard TaqManTM Assays (Applied Biosystems/ThermoFisher Scientific, Foster City, CA) were used to assess the expression of 93 genes selected based on their selectivity and sensitivity to important hepatic receptors known to be modulated by environmental chemicals; importance in human hepatocyte functionality; and hepatotoxicity. […]
One may read the AC50 as the midpoint of the concentration-response curve, whichever way the signal moves. For `Cc1cc(N=Nc2ccccc2C)ccc1N`, the AC50 is 6.38 µM (active).

With `c1ccc2c(c1)-c1cccc3cccc-2c13`, the AC50 is 9.36 µM (active).

Regarding `c1ccc2c(c1)oc1ccccc12`, the outcome was inactive.

`CN(C)C(=O)Nc1ccc(Cl)cc1`: the call was inactive.

Turning to `Clc1ccc(Cl)c(Cl)c1`, the call was inactive.

Consider `CCNS(=O)(=O)C(F)(F)C(F)(F)C(F)(F)C(F)(F)C(F)(F)C(F)(F)C(F)(F)C(F)(F)F`, for which the call was inactive.

For the compound `ClC1=C(Cl)[C@]2(Cl)[C@H]3[C@H]([C@@H]4C=C[C@H]3C4)[C@@]1(Cl)C2(Cl)Cl`, the AC50 was 8.45 µM (active).

For `CCCSC(=O)N(CCC)CCC`, the call was inactive.

As to `CC(C)N(Cc1ccccc1)C(=O)C(C)(C)C`, the half-maximal activity concentration (AC50) was 11.5 µM (active).

For the compound `C[N+](C)(C)CC1CO1` (stereo not given), the call was inactive.

For `O=[N+]([O-])C(Br)(CO)CO`, the call was inactive.

Turning to `Nc1cc(Cl)cc(C(=O)O)c1Cl`, the compound was called inactive.

In the case of `Oc1ccccc1Cl`, the outcome was inactive.

As to `[Cl-].[Cl-].[Hg+2]`, the compound was called inactive.

With `CCCCCCCCOC(=O)c1ccc(C(=O)OCCCCCCCC)c(C(=O)OCCCCCCCC)c1`, the outcome was inactive.

As to `Clc1ccccc1Cl`, the compound was classed as inactive.

`CCCCCOC(=O)c1ccccc1C(=O)OCCCCC`: the outcome was inactive.

As to `COC(=O)c1ccccc1N`, the compound was classed as inactive.

`CN(C)c1ccccc1`: the outcome was inactive.

For the compound `CC(C)(C)OOC(C)(C)CCC(C)(C)OOC(C)(C)C`, the compound was called inactive.

`Cc1ccc(N)c(N)c1`: the AC50 was 35.9 µM (active).

Regarding `Cn1cc(-c2ccccc2)c(=O)c(-c2cccc(C(F)(F)F)c2)c1`, the AC50 is 1.52 µM (active).

Regarding `CC(C)(O)c1cnn2c(-c3ccc(F)c(-c4c(F)cccc4C#N)c3)cnc2n1`, the outcome was inactive.

In the case of `O=C(N[C@H](c1ccccc1)[C@@H]1CN2CCC1CC2)c1c(Cl)ccc(C(F)(F)F)c1Cl`, the half-maximal activity concentration (AC50) is 76.2 µM (active).

Turning to `OCCCBr`, the outcome was inactive.

As for `Nc1ccc(Oc2ccc(N)cc2)cc1`, the call was inactive.

Consider `CO[C@@H]1[C@H](OC(=O)NC(=O)CCl)CC[C@]2(CO2)[C@H]1[C@@]1(C)O[C@@H]1CC=C(C)C`, for which the compound was classed as inactive.

As to `O=Cc1ccco1`, the compound was called inactive.

As for `COc1cc(C=O)cc2c1[C@H](COC(N)=O)[C@]1(OC(C)=O)ON2C[C@H]2[C@@H]1N2C(C)=O`, the compound was classed as inactive.

As for `Brc1ccc(Oc2ccccc2)cc1`, the result was inactive.

In the case of `CC(C)(OOC(C)(C)c1ccccc1)c1ccccc1`, the half-maximal activity concentration (AC50) was 40.4 µM (active).

For the compound `N#CC(Br)(Br)C(N)=O`, the compound was called inactive.

With `CN(C)[C@@H]1C(=O)C(C(N)=O)=C(O)[C@@]2(O)C(=O)C3=C(O)c4c(O)cccc4[C@@](C)(O)[C@H]3C[C@@H]12`, the result was inactive.

For the compound `O=P(OCCCl)(OCCCl)OCCCl`, the compound was classed as inactive.

Consider `Cc1cccc(N)c1N`, for which the compound was called inactive.

With `C1=Cc2cccc3cccc1c23`, the outcome was inactive.

For `O=C(Nc1ccccc1)c1ccccc1I`, the result was inactive.

Consider `Cc1ccc([N+](=O)[O-])cc1`, for which the compound was called inactive.

Regarding `[As]#[In]`, the compound was classed as inactive.

As for `Cc1ccc(N=C=O)cc1N=C=O`, the result was inactive.
